Sampled rows, rich in hits. Any-hit rate of the full collection: about 1.9%.
Furin inh = human furin inhibition. P09958. purified furin, fluorogenic substrate cleavage. inhibition, % at 20 µM or 30 µM. 220,000 compounds, 0.061% hits. AID 463115; in the data active = inhibition above about 25%
Efa HMGR inh = E. faecalis class II HMG-CoA reductase inhibition | purified E. faecalis HMGR, NADPH absorbance 340 nm kinetic | inhibition, % at 10 µM | 190,000 compounds, 0.41% hits;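 active = inhibition above a set limit, the median over all tested compounds plus 3 SD, cut at about 9.5% in these data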;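 note: enzyme runs in reverse so mevalonate oxidation gives rising NADPH absorbance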
EP2 modulator = EP2 receptor (human) modulation | EP2-expressing cells, cAMP HTRF FRET, PGE2 co-stimulation | P43116 | 260,000 compounds, 0.83% hits | AID 940 | induction, % at 25 µM;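 active = compounds whose cAMP rise, as percent of the full-agonist control response, exceeds 60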;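 note: rat C6 glioma line stably carrying human EP2 under a CMV promoter; the protocol text gives 20 µM as final concentration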
Target sequence (P43116 whole entry, looked up): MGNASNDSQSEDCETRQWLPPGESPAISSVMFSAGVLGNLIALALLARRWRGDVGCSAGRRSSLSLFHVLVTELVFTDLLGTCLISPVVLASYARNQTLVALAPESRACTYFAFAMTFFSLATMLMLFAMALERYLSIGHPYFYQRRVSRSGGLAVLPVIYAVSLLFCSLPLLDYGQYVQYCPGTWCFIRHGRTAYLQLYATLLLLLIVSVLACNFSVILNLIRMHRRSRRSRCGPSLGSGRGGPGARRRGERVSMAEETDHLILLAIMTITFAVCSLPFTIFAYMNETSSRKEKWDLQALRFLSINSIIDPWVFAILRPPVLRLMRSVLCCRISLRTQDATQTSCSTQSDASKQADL
m-calpain inh = calpain II (pig) inhibition; 220,000 compounds, 0.37% hits; inhibition, % at 16 µM; purified calpain II, fluorogenic peptide substrate, 30 min;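 active = inhibition above about 50%, limit read from the data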
EP2 antag = blocks the human prostaglandin E2 receptor EP2; inhibition, % at 25 µM; C6 glioma cells expressing human EP2, cAMP TR-FRET; cells stimulated with saturating PGE2; 260,000 compounds, 0.52% hits; P43116; AID 1422;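 active = percent inhibition above 40 after rounding to a whole number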;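 note: rat C6 glioma host cells with rolipram phosphodiesterase inhibitor present; the protocol text gives 20 µM as final concentration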
EP2 confirm = human EP2 receptor cAMP induction, negative in counter-screens; shares compounds with EP2 modulator; C6 glioma EP2 cells, cAMP HTRF induction; plus low (about EC15) PGE2 agonist; calls only at 20 µM (by protocol); 1,300 compounds, 47% hits; AID 1080;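 active = cAMP induction above 50% in the main assay while under 30% in all four parallel counter assays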;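 note: rat C6 glioma cells stably expressing human EP2 receptor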
Hits are given with their value; 0 = inactive; - = no result shown; + = active, no number.

SMILES	Furin inh	Efa HMGR inh	EP2 modulator	m-calpain inh	EP2 antag	EP2 confirm
CCc1ccc(-n2nnnc2SCC(=O)Nc2ccccc2N2CCOCC2)cc1	-	-	0	-	0	-
COc1ccc(C(=O)NCCCN2CCOCC2)cc1OC	0	0	67.8	0	0	0
CC(=O)Nc1ccc2nc(NC(=O)c3cccc(Cl)c3)sc2c1	-	-	0	-	0	-
Cc1ccc(NC(=O)COC(=O)CCc2ccc(S(=O)(=O)N3CCOCC3)cc2)c(C)c1	0	0	0	0	0	-
COc1ccccc1C1(NC(=O)c2cnccn2)CCCC1	-	-	0	-	0	-
CC(=O)c1ccccc1OCC(O)Cn1cnc2cc(C)c(C)cc21 (stereo not drawn)	-	-	0	-	0	-
CCOC(=O)c1c(C)[nH]c(C=O)c1Cc1cccc(Cl)c1	0	0	68.9	0	0	0
Cc1cccc(Oc2nc(-c3ccccc3)cc(C)c2S(C)(=O)=O)c1C	0	0	72.0	0	0	+
O=c1c2ccccc2nc(/C=C/c2ccccc2)n1CCc1ccccc1	0	0	80.1	0	0	+
CC1Oc2ccc(S(=O)(=O)N(C)CCO)cc2NC1=O (stereo not drawn)	-	-	0	-	0	-
Clc1ccc(-c2nn3c(-c4ccccc4)nnc3s2)cc1	0	0	73	0	0	+
Cc1ccc(-c2cccc(C(=O)NCc3ccccc3)n2)c2ccccc12	0	0	65.8	0	0	+
CC(C)n1cc(-c2ccc(Cl)cc2)cc(C#N)c1=O	0	0	68	0	0	0
CCOC(=O)c1ccccc1NC(=O)C1COc2ccccc2O1 (stereo not drawn)	0	0	72	0	0	+
Cc1ccc(-n2c(=S)[nH]c3c(oc4ccccc43)c2=O)cc1C	0	0	74	0	0	0
CC(=O)OCC(=O)[C@@]12OC(C)(C)O[C@@H]1C[C@H]1[C@H]3CC=C4C[C@@H](O)CC[C@]4(C)[C@@H]3CC[C@@]12C	-	-	0	-	39.7	0
Cn1cc(C2=C(c3ccc(Cl)cc3Cl)C(=O)NC2=O)c2ccccc21	-	-	75.4	-	0	+
CC1CCN(c2nc(-c3ccncc3)nc3ccccc23)CC1	0	0	79	0	0	0
COC(=O)c1nc(NC(=O)C(C)(C)C)n[nH]1	0	0	66.2	0	0	0
CCCC(C)C(=O)Nc1cc(C)on1 (stereo not drawn)	-	-	0	-	0	-
CCN(Cc1ccncc1)Cc1c(O)ccc2ccccc12	0	0	0	0	0	-
CSc1ncc(C(=O)NC2(c3ccccc3F)CCCC2)cn1	-	-	0	-	0	-
CCC(c1nnnn1C1CCCC1)N(CCN1CCOCC1)Cc1cc2cc(C)ccc2[nH]c1=O (stereo not drawn)	-	-	0	-	0	-
Cc1ccc(S(=O)(=O)N2CCCC(C(=O)Nc3ccc4c(c3)OCCO4)C2)cc1Cl (stereo not drawn)	-	-	0	-	0	-
Cn1ccnc1C(NC(=O)c1cccnc1)c1ccc(F)c(F)c1 (stereo not drawn)	-	-	0	-	0	-
SMILES	Furin inh	Efa HMGR inh	EP2 modulator	m-calpain inh	EP2 antag	EP2 confirm
CCCn1c(=N)c(C(=O)NCCc2ccccc2)cc2c(=O)n3cc(C)ccc3nc21	-	-	0	-	0	-
Cc1cc(SCCC(=O)O)nc2c(C)cccc12	0	0	82.1	0	0	0
c1ccc2c(c1)OCC(c1csc3ncnc(N4CCCCC4)c13)O2 (stereo not drawn)	0	0	84.3	0	0	+
COC(=O)c1c(NC(=O)c2cccnc2)sc2c1CCC(C)C2 (stereo not drawn)	-	-	0	-	0	-
COC(=O)c1ccc(-c2ccco2)n1Cc1ccccc1Cl	0	0	71	0	0	+
Cc1nc2scc(-c3cccs3)c2c(=O)[nH]1	0	0	0	0	0	-
CCOC(=O)c1c(NC(=S)N2CCN(C)CC2)sc2c1CCN(C(=O)OCC)C2	0	-	0	0	0	-
CC/C(=C\C1CCCCC1)C(NP(=O)(c1ccccc1)c1ccccc1)c1ccccc1 (stereo not drawn)	0	0	70.5	0	0	+
O=C(NC1CCCC1)C(c1ccco1)N(Cc1ccccc1Cl)C(=O)c1csnn1 (stereo not drawn)	-	-	0	-	0	-
COc1ccc(Cn2c(-c3ccc(OC)cc3)nc3ccccc32)cc1	0	0	66.9	0	-	0
Cc1cc(C)cc(C(=N)c2ccccc2Cc2cccc3ccccc23)c1	-	-	0	-	0	0
O=C(CN1CCC(n2cnc3cccnc32)CC1)N1CCCCCC1	-	-	0	-	-	-
COCCn1c(SCC(=O)c2ccccc2)nc2ccccc2c1=O	0	0	0	0	0	-
CCOC(=O)c1c(NC(=O)CN2CCN(C(=O)c3ccco3)CC2)sc2c1CCCC2	0	0	0	0	-	0
CCCSc1nc(N2CCCC2)c2c(c1C#N)CC(C)(C)OC2	0	0	66.2	0	0	+
CC(C)(C)C1CC=C2C(C1)C(c1ccc(Cl)s1)C(C#N)=C(N)C2(C#N)C#N (stereo not drawn)	-	-	0	-	0	-
COc1ccc2cc(C)c3nnc(SCC(=O)Nc4cccc(NC(C)=O)c4)n3c2c1	-	-	0	-	0	-
C=CCn1c(=S)[nH]c2sccc2c1=O	0	0	0	0	0	0
COc1ccc(/C(O)=C2/C(=O)C(=O)N(CCN3CCOCC3)C2c2cccc3ccccc23)cc1 (stereo not drawn)	-	-	0	-	0	-
Cc1oc(-c2ccccc2)cc1C(=O)Nc1cccc(/C=C\C(=O)O)c1	0	0	82	0	0	+
Cc1cc(=S)c2ccccc2[nH]1	0	-	0	0	0	-
Cc1cc(C)n(-c2cc(-c3ccccc3)nc(C)n2)n1	0	0	68.9	0	0	0
O=C(c1cccs1)N1N=C(c2ccccc2)CC1c1ccc(O)cc1 (stereo not drawn)	0	0	74	0	0	0
Cc1cccc(C(=O)Nc2cccc(OCC(=O)O)c2)c1	0	0	94.9	0	0	+
CCc1ccc(OCc2n[nH]c(=S)n2C(C)CCCC(C)C)cc1 (stereo not drawn)	0	0	68.8	0	0	+
SMILES	Furin inh	Efa HMGR inh	EP2 modulator	m-calpain inh	EP2 antag	EP2 confirm
CC(=O)Nc1ccc2nc(NC(=O)c3cccc(OC(C)C)c3)sc2c1	-	-	0	-	0	-
CC(Nc1ccccc1)c1cc(Cl)ccc1O (stereo not drawn)	0	0	0	0	0	-
CSc1nc2sc3c(c2c2nnnn12)CC(C)(C)OC3	0	-	-	-	-	-
Cc1cc([N+](=O)[O-])c(C)c(Br)c1C	-	-	0	-	0	0
CN(CCOc1cccc(C(F)(F)F)c1)Cc1ccccc1	0	0	0	0	0	-
COc1ccccc1-c1ocnc1C(=O)NCc1cccnc1	-	-	0	-	0	-
CC[n+]1c(/C=C2\Sc3ccc4ccsc4c3N2C)ccc2cc(C)ccc21	-	-	0	-	0	-

Assay outcomes deposited in PubChem by several laboratories.
